Assay results taken from PubChem BioAssay.
Calls of active or inactive are those of the source.

What was measured:
[1] = optical density shifts of acrAB sulA E. coli – strain DRC41, OD650, 48 h, E. coli filamentation inducer project, primary screen (AID 1152); conditions: higher = more signal, called active from +8 up or from −8 down;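 further: E. coli MC1000 strain DRC41 lacking acrAB efflux pump and sulA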
[2] = probe aLefty1 binding on compound microarray – biochemical, small-molecule microarray, 635/667 nm fluorescence, primary screen (AID 1153); conditions: higher = more signal;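 further: score merges spot fluorescence with signal-to-noise ratio from the scanned slide images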
[3] = plasmodial surface anion channel blockers, osmotic lysis – cell-based, P. falciparum Indochina, OD700, 1 h, primary screen (AID 1154); conditions: P. falciparum Indochina infected RBC osmotic lysis, higher = more signal, called active from +8 up or from −8 down
[4] = plasmodial surface anion channel blockers, osmotic lysis – cell-based, P. falciparum Indochina, OD700, 2 h, primary screen (AID 1155);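 further: lysis reports solute entry through the parasite surface anion channel PSAC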; conditions: P. falciparum Indochina infected erythrocytes, higher = more signal, called active from +8 up or from −8 down
[5] = changes in parasitized red cell lysis, either direction – P. falciparum Indochina, OD700, 3 h, PSAC antagonist project, primary screen (AID 1156); conditions: P. falciparum-infected erythrocytes, osmotic lysis, higher = more signal, called active from +8 up or from −8 down
[6] = plasmodial surface anion channel blockers, osmotic lysis – cell-based, P. falciparum Indochina, OD700, 18 h, primary screen (AID 1157); conditions: P. falciparum Indochina infected erythrocytes, osmotic lysis OD700, 18 h; higher = more signal, called active from +8 up or from −8 down
[7] = S6 kinase pathway phospho-S6 level changes – cell-based, A549, cytoblot, luminescence, serum-stimulated, primary screen (AID 1158); conditions: 5 h, higher = more signal;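 further: serum-stimulated A549 lung adenocarcinoma cells; signal is phosphorylated S6 detected by cytoblot immunostaining with HRP secondary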
[8] = molecular target: NADPH oxidase 2 (Homo sapiens) (UniProt P04839); assay: compounds shifting NOX2 Amplex Red fluorescence – cell-based, HEK293-NOX2, PMA-stimulated, NOX inhibitor project, primary screen (AID 1159); conditions: 45 min, higher = more signal, called active from +8 up or from −8 down; further: test concentration not given here
Sequence of NADPH oxidase 2 (Homo sapiens) (P04839 whole entry, looked up): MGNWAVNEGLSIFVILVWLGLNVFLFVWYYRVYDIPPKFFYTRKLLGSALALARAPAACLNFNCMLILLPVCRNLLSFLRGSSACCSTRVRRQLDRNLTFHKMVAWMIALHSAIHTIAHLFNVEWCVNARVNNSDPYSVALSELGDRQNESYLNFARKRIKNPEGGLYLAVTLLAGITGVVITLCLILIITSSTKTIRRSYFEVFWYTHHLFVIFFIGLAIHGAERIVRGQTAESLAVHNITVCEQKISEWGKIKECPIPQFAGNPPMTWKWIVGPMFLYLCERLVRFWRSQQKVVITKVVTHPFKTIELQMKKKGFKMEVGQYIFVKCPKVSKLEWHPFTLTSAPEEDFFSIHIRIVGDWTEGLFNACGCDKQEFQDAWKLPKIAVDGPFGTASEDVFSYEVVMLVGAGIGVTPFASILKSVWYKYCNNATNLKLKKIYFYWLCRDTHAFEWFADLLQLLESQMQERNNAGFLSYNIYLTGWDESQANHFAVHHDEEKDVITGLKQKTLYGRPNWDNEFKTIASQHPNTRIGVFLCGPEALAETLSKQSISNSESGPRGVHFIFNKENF

[9] = molecular target: NADPH oxidase 4 (Homo sapiens) (UniProt Q9NPH5); assay: compounds shifting NOX4 Amplex Red fluorescence – cell-based, HEK293-NOX4, tetracycline-induced, NOX inhibitor project, primary screen (AID 1160); conditions: HEK293-NOX4, Amplex Red H2O2 fluorescence, 45 min; higher = more signal, called active from +8 up or from −8 down
Sequence of NADPH oxidase 4 (Homo sapiens) (Q9NPH5 whole entry, looked up): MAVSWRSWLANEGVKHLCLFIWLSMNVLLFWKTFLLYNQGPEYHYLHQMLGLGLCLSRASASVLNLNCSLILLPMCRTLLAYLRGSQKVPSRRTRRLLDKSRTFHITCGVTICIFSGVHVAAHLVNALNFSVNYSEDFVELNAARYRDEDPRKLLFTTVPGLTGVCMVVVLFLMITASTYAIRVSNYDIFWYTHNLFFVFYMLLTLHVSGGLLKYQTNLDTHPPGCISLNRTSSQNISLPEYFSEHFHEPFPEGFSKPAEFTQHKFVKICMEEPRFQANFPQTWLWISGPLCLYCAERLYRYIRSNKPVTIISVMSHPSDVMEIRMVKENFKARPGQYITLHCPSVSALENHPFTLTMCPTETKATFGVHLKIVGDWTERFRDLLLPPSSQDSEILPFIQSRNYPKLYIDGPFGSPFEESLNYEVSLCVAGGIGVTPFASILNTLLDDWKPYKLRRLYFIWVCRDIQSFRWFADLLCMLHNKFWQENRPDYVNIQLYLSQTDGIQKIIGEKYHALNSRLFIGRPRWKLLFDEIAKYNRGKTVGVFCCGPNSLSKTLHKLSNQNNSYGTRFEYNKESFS

[10] = molecular target: NADPH oxidase 5 (Homo sapiens) (UniProt Q96PH1); assay: compounds shifting NOX5 Amplex Red fluorescence – cell-based, HEK293-NOX5, NOX inhibitor project, primary screen (AID 1161); conditions: HEK293-NOX5, ionomycin, 45 min, higher = more signal
Sequence of NADPH oxidase 5 (Homo sapiens) (Q96PH1 whole entry, looked up): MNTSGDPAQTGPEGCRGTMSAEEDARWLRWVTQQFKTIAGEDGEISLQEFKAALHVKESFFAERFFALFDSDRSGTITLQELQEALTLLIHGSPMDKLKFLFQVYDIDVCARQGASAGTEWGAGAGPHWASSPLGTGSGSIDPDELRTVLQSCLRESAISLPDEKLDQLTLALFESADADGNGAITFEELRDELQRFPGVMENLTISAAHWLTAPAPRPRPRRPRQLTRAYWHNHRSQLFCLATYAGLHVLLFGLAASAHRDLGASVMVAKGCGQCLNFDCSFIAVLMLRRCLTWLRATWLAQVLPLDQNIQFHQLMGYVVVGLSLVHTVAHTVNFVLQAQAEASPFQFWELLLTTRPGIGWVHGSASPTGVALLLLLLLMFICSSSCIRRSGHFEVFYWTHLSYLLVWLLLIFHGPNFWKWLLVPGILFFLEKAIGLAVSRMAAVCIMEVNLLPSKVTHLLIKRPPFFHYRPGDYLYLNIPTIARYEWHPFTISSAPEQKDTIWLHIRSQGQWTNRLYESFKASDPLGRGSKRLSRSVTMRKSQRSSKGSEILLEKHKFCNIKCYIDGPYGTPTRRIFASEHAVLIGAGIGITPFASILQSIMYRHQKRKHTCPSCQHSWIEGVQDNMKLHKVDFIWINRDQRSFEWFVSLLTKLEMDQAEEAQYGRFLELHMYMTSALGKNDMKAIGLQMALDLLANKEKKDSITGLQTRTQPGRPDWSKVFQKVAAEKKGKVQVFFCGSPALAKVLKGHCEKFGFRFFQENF

[11] = compound effects on lung adenocarcinoma cell viability – A549, calcein-AM fluorescence, 48 h, basal, profiling panel (AID 1162); conditions: higher = more signal; further: test concentration not given here
[12] = compound effects on differentiated 3T3-L1 adipocyte viability – cell-based, 3T3-L1 adipocytes, calcein-AM fluorescence, 48 h, basal, profiling panel (AID 1163); conditions: 3T3-L1 adipocytes viability, higher = more signal; further: test concentration not given here
[13] = compound effects on hepatocellular carcinoma cell viability – HepG2, calcein-AM fluorescence, 48 h, basal, profiling panel (AID 1164); conditions: higher = more signal; further: test concentration not given here
[14] = compound effects on multiple myeloma cell viability – MM1S, calcein-AM fluorescence, 48 h, basal, profiling panel (AID 1165); conditions: higher = more signal; further: test concentration not given here
[15] = calcein-AM signal in unstimulated myeloma cells – cell-based, calcein-AM fluorescence, 48 h, PK04 Diversity Set, profiling panel (AID 1166); conditions: RPMI8226 myeloma viability, higher = more signal;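 further: cells grown under basal conditions without added stimulus; test concentration not given here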
[16] = JC-1 mitochondrial signal, unstimulated HepG2 cells – cell-based, JC-1 fluorescence, 24 h, 100 nL compound, profiling panel (AID 1167); conditions: HepG2 mitochondrial potential, higher = more signal; further: test concentration not given here
[17] = JC-1 mitochondrial signal, unstimulated adipocytes – cell-based, JC-1 fluorescence, 3T3-L1 adipocytes, 24 h, 100 nL compound, profiling panel (AID 1168); conditions: JC-1 mitochondrial fluorescence, higher = more signal, called active from +8 up or from −8 down; further: test concentration not given here
[18] = JC-1 mitochondrial signal, unstimulated myeloma cells – cell-based, JC-1 fluorescence, RPMI8226, 24 h, 100 nL compound, profiling panel (AID 1169); conditions: JC-1 mitochondrial potential fluorescence, higher = more signal; further: test concentration not given here
[19] = JC-1 mitochondrial signal, unstimulated MM1S myeloma – cell-based, JC-1 fluorescence, 24 h, 100 nL compound, profiling panel (AID 1170); conditions: MM1S mitochondrial potential, higher = more signal; further: test concentration not given here
[20] = resazurin metabolic signal in A549 cells – cell-based, resazurin fluorescence, 24 h, PK04 Diversity Set, profiling panel (AID 1171); conditions: A549 viability, higher = more signal, called active from +8 up or from −8 down; further: test concentration not given here

Structure (SMILES): COc1ccc(O[C@H]2C=C[C@@H](c3ccccc3)O[C@@H]2CON=C(C)C)cc1
- z-score [1]: -2.05 (inactive)
- composite z-score [2]: 0.407
- z-score [3]: 0.288 (inactive)
- z-score [4]: -0.0779 (inactive)
- z-score [5]: -0.541 (inactive)
- z-score [6]: 0.196 (inactive)
- z-score [7]: -0.807
- z-score [8]: -0.254 (inactive)
- z-score [9]: -0.311 (inactive)
- z-score [10]: -0.684
- z-score [11]: 0.124
- z-score [12]: -0.556
- z-score [13]: -0.462
- z-score [14]: -1.53
- z-score [15]: -0.372
- z-score [16]: -1.18
- z-score [17]: 0.148 (inactive)
- z-score [18]: 0.472
- z-score [19]: -0.867
- z-score [20]: 0.0001 (inactive)

Structure (SMILES): C#CCCCON=C1C[C@@H](O)[C@@H](O)[C@@H]2[C@@H]3C(=O)N(c4ccc(F)cc4F)C(=O)[C@@H]3CC[C@H]12
- z-score [1]: -1.41 (inactive)
- composite z-score [2]: -0.193
- z-score [3]: 1.04 (inactive)
- z-score [4]: -1.22 (inactive)
- z-score [5]: 1.13 (inactive)
- z-score [6]: -1.41 (inactive)
- z-score [7]: 0.27
- z-score [8]: -0.76 (inactive)
- z-score [9]: 0.615 (inactive)
- z-score [10]: 0.306
- z-score [11]: 1.14
- z-score [12]: -0.0377
- z-score [13]: -0.123
- z-score [14]: 0.324
- z-score [15]: 0.116
- z-score [16]: 0.769
- z-score [17]: -0.229 (inactive)
- z-score [18]: -0.0797
- z-score [19]: -1.25
- z-score [20]: 0.705 (inactive)

Structure (SMILES): CCOC(=O)[C@H](Cc1ccccc1)NC(=O)CCC1CC(OC(=O)NCCc2ccc(F)cc2)CC2(CCCC(COC(=O)NCCOC)O2)O1 (stereo not given in full)
- z-score [1]: 0.602 (inactive)
- composite z-score [2]: -0.0468
- z-score [3]: 19.4 (active)
- z-score [4]: 4.99 (inactive)
- z-score [5]: 0.486 (inactive)
- z-score [6]: 0.737 (inactive)
- z-score [7]: 0.011
- z-score [8]: 0.188 (inactive)
- z-score [9]: 0.251 (inactive)
- z-score [10]: 0.0245
- z-score [11]: -0.153
- z-score [12]: -0.41
- z-score [13]: -0.981
- z-score [14]: -3.38
- z-score [15]: -1.7
- z-score [16]: 0.0204
- z-score [17]: 0.872 (inactive)
- z-score [18]: -0.326
- z-score [19]: -1.48
- z-score [20]: 0.042 (inactive)

Structure (SMILES): O=C1[C@H]2[C@H]3[C@H](O)[C@H](O)CC(=NOC[C@@H](O)COCc4ccco4)[C@H]3CC[C@H]2C(=O)N1c1ccc(F)cc1F
- z-score [1]: -0.575 (inactive)
- composite z-score [2]: 0.153
- z-score [3]: 1.12 (inactive)
- z-score [4]: -0.479 (inactive)
- z-score [5]: 0.679 (inactive)
- z-score [6]: -1.14 (inactive)
- z-score [7]: 1.69
- z-score [8]: -0.249 (inactive)
- z-score [9]: 0.498 (inactive)
- z-score [10]: 1.09
- z-score [11]: 1.1
- z-score [12]: 1.06
- z-score [13]: -0.0367
- z-score [14]: 0.621
- z-score [15]: -0.478
- z-score [16]: 0.501
- z-score [17]: -0.162 (inactive)
- z-score [18]: -0.117
- z-score [19]: -1.68
- z-score [20]: 0.224 (inactive)

Structure (SMILES): O=C1C[C@@H](O)[C@@H](O)[C@@H]2[C@@H]3C(=O)N(C[C@@H]4CCCO4)C(=O)[C@@H]3CC[C@@H]12
- z-score [1]: 0.668 (inactive)
- composite z-score [2]: -0.284
- z-score [3]: 0.786 (inactive)
- z-score [4]: -0.191 (inactive)
- z-score [5]: 1 (inactive)
- z-score [6]: -0.0672 (inactive)
- z-score [7]: 0.381
- z-score [8]: -1.38 (inactive)
- z-score [9]: 0.529 (inactive)
- z-score [10]: 0.624
- z-score [11]: 0.708
- z-score [12]: -0.378
- z-score [13]: 1.12
- z-score [14]: 0.107
- z-score [15]: -1.06
- z-score [16]: 1.29
- z-score [17]: -0.248 (inactive)
- z-score [18]: -0.407
- z-score [19]: 0.345
- z-score [20]: -0.582 (inactive)

Structure (SMILES): CCOC(=O)[C@H](CC(C)C)NC(=O)CCC1CC(OC(=O)NCc2cccc3ccccc23)CC2(CCCC(COC(=O)NCC3CCCCC3)O2)O1 (stereo not given in full)
- z-score [1]: -0.398 (inactive)
- composite z-score [2]: 0.183
- z-score [3]: 0.864 (inactive)
- z-score [4]: -1.04 (inactive)
- z-score [5]: 0.552 (inactive)
- z-score [6]: -1.35 (inactive)
- z-score [7]: 1.64
- z-score [8]: -2.61 (inactive)
- z-score [9]: -1.93 (inactive)
- z-score [10]: -2.79
- z-score [11]: -0.15
- z-score [12]: 1.09
- z-score [13]: -0.993
- z-score [14]: -2.66
- z-score [15]: -1.28
- z-score [16]: 0.895
- z-score [17]: -0.0758 (inactive)
- z-score [18]: 0.273
- z-score [19]: -0.929
- z-score [20]: 0.945 (inactive)

Structure (SMILES): CC(CCN1CCCc2nc(C)c(C)cc21)=NOC(C)CN1CCCCc2nc(C)c(C)cc21 (stereo not given)
- z-score [1]: -0.702 (inactive)
- composite z-score [2]: 0.123
- z-score [3]: 2.12 (inactive)
- z-score [4]: 0.193 (inactive)
- z-score [5]: 0.564 (inactive)
- z-score [6]: 0.415 (inactive)
- z-score [7]: -0.775
- z-score [8]: -0.397 (inactive)
- z-score [9]: -1.71 (inactive)
- z-score [10]: -0.496
- z-score [11]: -0.37
- z-score [12]: -0.219
- z-score [13]: -0.508
- z-score [14]: -0.675
- z-score [15]: -0.388
- z-score [16]: 1.83
- z-score [17]: -1.86 (inactive)
- z-score [18]: 0.264
- z-score [19]: 0.547
- z-score [20]: -0.0774 (inactive)

Structure (SMILES): O=C(NN=C1C[C@@H](O)[C@@H](O)[C@@H]2[C@@H]3C(=O)N(Cc4ccccc4)C(=O)[C@@H]3CC[C@@H]12)OCc1ccccc1
- z-score [1]: 0.151 (inactive)
- composite z-score [2]: 0.0837
- z-score [3]: 1.91 (inactive)
- z-score [4]: 0.801 (inactive)
- z-score [5]: 0.458 (inactive)
- z-score [6]: 0.526 (inactive)
- z-score [7]: 0.0339
- z-score [8]: -1.23 (inactive)
- z-score [9]: 0.0701 (inactive)
- z-score [10]: 0.224
- z-score [11]: 0.272
- z-score [12]: -0.201
- z-score [13]: -0.258
- z-score [14]: 0.372
- z-score [15]: 0.582
- z-score [16]: 1.23
- z-score [17]: 0.806 (inactive)
- z-score [18]: -0.37
- z-score [19]: -1.53
- z-score [20]: -0.534 (inactive)
